We go through 105 compounds from PubChem BioAssay AID1578 (Sanford-Burnham Center for Chemical Genomics, 2009).

The term inhibition denotes the change of the read-out against control, counted positive when it falls.

Screen size: about 290,000 compounds; about 3,000 (1%) were called active. The sample as a whole holds a higher share of actives than the screen did. Values without a mark were called inactive. No stated cut-off is given here; in the data, active means inhibition mostly above about 36% (no sharp cut-off); inactive means mostly below about 34%.

A short description of the assay: NOD1 signaling inhibitors, primary screen, cell-based, luminescence, uHTS (AID 1578).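 Further: HEK-293T reporter cells stimulated with the NOD1 agonist gamma-tri-DAP.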 The settings on record: NOD1-driven NF-kB luciferase reporter cells, at 4 µM, hits give high values. (A reporter such as luciferase makes a cellular process visible.)
With `O=C(CN(C(=O)CNS(=O)(=O)c1ccccc1)c1ccc2c(c1)OCCO2)NC1CCCCC1`, the inhibition is -17.9%.
Next, `Cc1ccc(/C=C2\SC(=S)N(c3cccnc3)C2=O)cc1`: -15%; `CCN1CCN(C(=O)c2ccc3c(c2)N(Cc2ccc(C)cc2)CCS3)CC1`: -18.4%; `CN(c1ncnc(N)c1[N+](=O)[O-])C1CCCCC1`: 80.2% (active).
The result for `O=S(=O)(c1ccc(F)cc1)c1snnc1-c1ccccc1` reads 24.9%; that for `O=C(CSc1nnc(-c2ccco2)o1)NC(=O)Cc1ccccc1`, -4.5%; that for `CC(=O)c1cc2c(cc1NC(=O)CN1CCCCCCC1)OCO2`, -24.2%.
The result for `O=c1c2[nH]c3ccc(F)cc3c2ncn1CCN1CCOCC1` reads -10.5%.
As to `Nc1ccc(S(=O)(=O)c2ccc(Cl)cc2)cc1`, the inhibition is 4%.
The result for `CCC/C(C)=C/c1ccc(CC)cn1` reads 12.7%; that for `Nc1c(CO)nnn1-c1ccccc1`, 68.7% (active).
The result for `CC(C)Cc1nc(N2CCN(C(=O)c3ccco3)CC2)c(C#N)c2c1CCCC2` reads 2.6%; that for `O=C(/C=C/c1ccccc1)Nc1ccc2c(c1)OCCO2`, -2.7%; that for `C#CCOn1c(-n2nc(C)cc2C)nc2ccccc2c1=O`, 2.3%.
For the compound `Cn1c(=O)n(C)c2cc(/C=N/NC(=O)c3ccc(Cl)cc3)ccc21`, the inhibition was -11.1%.
As for `CCc1ccc(-c2cn3nc(C)c(C)nc3n2)cc1`, the inhibition is 76.1% (active).
The result for `CCOc1ccc(/C=C/c2nc(C#N)c(NCCCOC)o2)cc1` reads -11.6%; that for `COc1ccc(C2CC(c3ccc4ccccc4c3OC(C)=O)=NN2C(C)=O)cc1` (stereo not given), -2.5%; that for `CC1CCc2nc(/C(C#N)=C/c3ccncc3)sc2C1` (stereo not given), 64.3% (active).
As to `CCC(=O)Nc1c2c(nn1-c1ccccc1)CSC2`, the inhibition is -26%.
Turning to `N/C(=N\OCc1ccc([N+](=O)[O-])cc1)c1ccncc1`, the inhibition is -27.7%.
As for `Cc1sc2ncnc(N3CCN(Cc4ccccc4)CC3)c2c1-c1ccccc1`, the inhibition was 43.2%.
Next, `O=C(Nc1cccc(S(=O)(=O)NC2=NCCC2)c1)C1CCC1`: -32.4%; `Cc1cc(OCCCCCn2ccnc2)cc(C)c1Cl`: 48% (active); `COc1ccccc1NC(=O)C(=O)N/N=C/c1cccs1`: -36%.
Next, `CCOc1ccc(OCc2cccc(C(=O)N(CC)CC)c2)cc1`: -59.7%; `COC(=O)c1cccc(N(C(=O)c2cnccn2)C(C(=O)NCc2ccccc2)c2ccco2)c1` (stereo not given): -29.2%; `CC(C)N1C(=O)/C(=C\c2nc3ccccc3c(=O)[nH]2)c2ccccc21`: 105% (active).
The result for `CC(C)Nc1nc(Cl)nc(N(C#N)CN2C(=O)c3ccccc3S2(=O)=O)n1` reads -4.8%; that for `Cc1ccc2[nH]c3c(N4CCN(Cc5ccc6c(c5)OCO6)CC4)ncnc3c2c1`, 73.7%.
For the compound `Cc1nc(Nc2nc(CSc3nc4ccccc4[nH]3)cc(=O)[nH]2)nc2ccccc12`, the inhibition was -5.7%.
The result for `COCCn1c(=S)[nH]c2cc(C(=O)N3CCN(Cc4ccc5c(c4)OCO5)CC3)ccc2c1=O` reads -2.2%.
The result for `COCCN1C(=O)C(CC(=O)Nc2ccc(C(C)=O)cc2)SC1=Nc1ccccc1` (stereo not given) reads 4.5%; that for `Cc1ccc(S(=O)(=O)N2CCOCC2)cc1C(=O)Nc1c(C)n(C)n(-c2ccccc2)c1=O`, -23.2%.
Next, `Cc1ccc(-c2nc(=S)c3c(n2CCN2CCOCC2)CC(C)(C)OC3)cc1`: -25.9%; `CCOC(=O)C1=C(CN2CCCCCC2)NC(=O)NC1c1ccc2c(c1)OCO2` (stereo not given): -36.5%.
In the case of `O=[N+]([O-])c1ccc(Cl)c(CN2CCN(c3ncccn3)CC2)c1`, the inhibition is -27.2%.
Next, `O=C(O)c1cccc(Nc2ncnc3ccc(Br)cc23)c1`: -10.3%; `COc1ccccc1N1CCN(CCC(=O)Nc2cccc(Cl)c2)CC1`: -7.2%; `Cc1ccc(NC(=O)c2ccc(Nc3c([N+](=O)[O-])cc([N+](=O)[O-])cc3[N+](=O)[O-])cc2)cc1`: 4.8%.
In the case of `COc1ccc(C2(O)CCN(C(=O)NC3CCCCC3)CC2)cc1`, the inhibition was -14.2%.
`CC(=O)NCc1ccc(C(=O)CCl)cc1`: the inhibition is -4%.
Next, `CC(CCc1ccccc1)NC(=O)Cn1cccc1C(=O)c1ccccc1` (stereo not given): -9.7%.
Next, `Cc1ccc(OCCCCNC2CCCC(C)C2C)c(C)c1` (stereo not given): -22.2%; `O=C(O)/C=C\C(=O)NNC(=O)c1cc(-c2ccccc2)n[nH]1`: -10%.
As for `O=C(CN(Cc1ccccc1)C(=O)CCC(=O)Nc1nccs1)NCc1ccco1`, the inhibition is -21.9%.
The result for `COc1ccc(CC(=O)NC2CCN(Cc3nnnn3C(C)(C)C)CC2)cc1OC` reads -12.7%; that for `CCOc1ccc(-c2nnc3n2N=C(c2ccc(OC)cc2)CS3)cc1`, 4.9%; that for `COc1ccc(OC)c(Nc2nc(-c3c(C)nc4ncccn34)cs2)c1`, -9.4%.
The result for `CC(C)(CO)N=Cc1c(O)[nH]c2ccccc12` reads -14.8%; that for `COCC(=O)OC/C(O)=C(\C#N)c1nc2ccccc2[nH]1`, 66.5% (active); that for `COc1ccc(/C=N/NC(=O)c2cc(C3CC3)[nH]n2)cc1OC`, -1.2%.
Next, `COc1ccc(O)c(/C=N/NS(=O)(=O)c2ccc(C)cc2)c1`: 1.6%; `CCOC(=O)C1CCCN(C(=O)CNC(=O)c2nn(-c3ccc(OC)c(Cl)c3)c(=O)c3ccccc23)C1` (stereo not given): -5.1%.
Turning to `CC(=O)OC[C@H]1O[C@@H](O/N=C(\C)CCN2CCCCc3nc(C)c(C)cc32)[C@H](OC(C)=O)[C@@H](OC(C)=O)[C@@H]1OC(C)=O`, the inhibition was -2.5%.
For the compound `Cc1nnc(SCC(=O)NC2CC2)s1`, the inhibition is -18.8%.
As for `O=C(NNC(=O)c1ccccc1C(F)(F)F)c1csc(N2CCOCC2)n1`, the inhibition was -87.8%.
On to `COC(=O)/C=C/c1ccc(-n2ccnc2)cc1`, for which the inhibition is -9.9%.
Next, `O=C(COc1ccc(Cl)cc1Cl)NC(=S)N1CCCc2ccccc21`: 28.6%; `Oc1ccccc1C=Nc1ccccc1-c1nc2ccccc2[nH]1`: -7.6%.
Regarding `CC(c1ccccc1)c1nnc(NC(=O)c2ccc3c(c2)OCO3)s1` (stereo not given), the inhibition was 5.6%.
The result for `COC(=O)c1c(-c2ccccc2)csc1NC1=NS(=O)(=O)c2ccccc21` reads 82.4% (active).
Turning to `O=NN(CCc1ccncc1)c1ccc(OCc2ccccc2)cc1`, the inhibition is 43.7% (active).
Next, `Cc1cc(C(=O)N/N=C/c2ccc([N+](=O)[O-])cc2)c2ccccc2n1`: 8.1%.
Regarding `Cc1cc(-n2cnc(-c3cn[nH]c3C)n2)no1`, the inhibition is -8.9%.
The result for `CCCc1nc(NCCO)c(C#N)c2c1CCCC2` reads 17.9%.
The result for `O=C(NNC1=C(C(=O)C(F)(F)F)CCC1)c1ccc(Cl)cc1` reads 19.2%.
Regarding `Cc1nnc(NC(=O)CCS(=O)(=O)Cc2ccccc2)s1`, the inhibition is -5.2%.
The result for `CC(/C=C1\SC(=S)N(CC(=O)O)C1=O)=C\c1ccccc1` reads -14.7%; that for `Cn1c(-c2csc(-c3ccccc3)n2)n[nH]c1=S`, -29.3%.
The result for `CN(CCc1ccccn1)C1CCCN(S(=O)(=O)c2ccccc2)C1` (stereo not given) reads -25.2%; that for `O=Cc1cc(CCC(=O)O)ccc1O`, 63% (active).
Next, `S=C(NCc1ccc(Cl)cc1)NN1CCOCC1`: -24.6%; `COC(=O)Cc1ccc(NC(=O)c2ccc(C(C)(C)C)cc2)cc1`: 88.2% (active).
Consider `Cc1c(CCO)c(=O)n2c([nH]c3ccccc32)c1C#N`, for which the inhibition is 1.6%.
Next, `Cc1ccc(CNC(=O)/C=C/c2ccc(Br)o2)cc1`: -7.4%.
The result for `CC(=O)c1nnn(-c2c(F)cccc2F)c1C` reads -11.8%; that for `O=C(CSCc1ccccc1)Nc1ccc(F)c(F)c1`, -34.3%.
For `Cc1ccc2cccc(N)c2n1`, the inhibition is -43.8%.
Next, `Cn1c(Sc2ccccc2Cl)c(C=O)c2ccccc21`: 41.9%; `N#CCC(=O)Nc1ccc(C(=O)OCC(=O)NCCCc2ccccc2)cc1`: 5.1%.
On to `Cc1noc(C)c1C(=O)N1CCCC(N2CCN(c3cccc(C(F)(F)F)c3)CC2)C1` (stereo not given), for which the inhibition is -31.8%.
For the compound `CS(=O)(=O)Nc1ccc(C(=O)NCCC2=CCCCC2)cc1`, the inhibition was -9.5%.
Take `O=S(=O)(CC(CN1CCCCC1)N1CCCCC1)c1ccccc1` (stereo not given): the inhibition was 9.2%.
The result for `CN(C)c1ccc(Nc2ncnc3ccc(Br)cc23)cc1` reads 53.8%; that for `CCC(=O)Nc1nc2ccccc2n1Cc1ccccc1`, 23.4%; that for `C=CCOc1ccc(Br)cc1/C=C1/SC(=Nc2ccc(C(=O)O)cc2)NC1=O`, 40.4% (active).
For `O=C(c1cccc(S(=O)(=O)N2CCc3ccccc3C2)c1)N1CCN(c2ccc(O)cc2)CC1`, the inhibition is -37.3%.
The result for `Cc1cc(C)c(NC(=S)N(CCCN2CCN(C)CC2)Cc2cccs2)c(C)c1` reads -25.1%.
Next, `COc1nc(OC)nc(N2CCC(C(=O)NCC3CCCCC3)CC2)n1`: -10.9%; `CCc1ccc(-c2cc(C)no2)cc1S(=O)(=O)N1CCN(c2ccc(F)cc2)CC1`: 5.8%.
As for `CC/C=C/C(=O)N1CC2(CC(c3cccc(NC(=O)CC(c4ccccc4)c4ccccc4)c3)=NO2)C[C@@H]1C(N)=O` (stereo not given in full), the inhibition was -0.2%.
In the case of `COc1cc(O)cc(O)c1C(=O)/C=C/c1ccccc1`, the inhibition is 49.8% (active).
Take `COc1ccc(NC(=O)CCCn2cnc3ccccc3c2=O)cc1`: the inhibition is 9%.
Next, `COc1ccc(C(=O)C2CCCN(C(=O)COc3ccc(C(C)=O)cc3)C2)cc1F` (stereo not given): -21.9%; `NC(=O)c1cccc(NC(=O)Nc2ccc(Cl)cc2)c1`: 9.4%.
Consider `S=C(Nc1ccc(Cl)cc1Cl)NC1CCCCC1`, for which the inhibition is -5%.
Next, `COc1ccc(OCC(O)CNC2CCCC2)cc1` (stereo not given): 5.8%.
With `O=S(=O)(c1ccc(S(=O)(=O)n2cnc3ccccc32)cc1)N1CCCCCC1`, the inhibition was 8.9%.
Turning to `Cc1ccc(C)c(SCC(=O)NNC(=O)c2ccccc2)c1`, the inhibition was -14.3%.
In the case of `O=[N+]([O-])c1cc(CN2CCOCC2)c2cccnc2c1O`, the inhibition was 51.3% (active).
`Cc1ccccc1OCC(=O)N/N=C/c1ccc(N2CCOCC2)o1`: the inhibition was -23.5%.
Next, `O=C(O)CCC(=O)N1N=C(c2ccco2)CC1c1cccs1` (stereo not given): -15.2%; `O=C(Cc1ccc(-c2ccccc2)cc1)NNC(=S)NCc1ccco1`: 41.4% (active).
The result for `Cc1nn(C)c(Cl)c1NC(=O)OCc1ccc(Cl)cc1Cl` reads 68.3% (active).
